Results from PubChem BioAssay (NCI).
About 83,000 compounds went through this panel and 20% of them were active in at least one assay; those are over-represented in the sample as a whole.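 Values shown are percent growth following 48 h exposure of cells in 96-well plates to a single concentration of compound; below 10 was considered active.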 Activity calls are given as the source filed them.

What follows are compounds tested on HCT-15 colon (assay: NCI-60 one-dose screen, 48 h (100 = growth as untreated, 0 = no growth, -100 = all killed)). Settings: 10 µM unless noted.
`C/C(=C\C(=O)c1ccc(Cl)cc1)c1ccc(Cl)cc1` was tested, and the growth was 44.6% (inactive).
With `CCC12CCC[N+]3([O-])CCC4(C(=Nc5ccccc54)C(O)(C(=O)OC)C1)C23` (centres undefined) the growth was 108% (inactive).
`CCN1C(=O)N(CC)C2Nn3c(s/c(=C4\C(=O)N(CCC(C)C)c5ccccc54)c3=O)=NC21` (centres undefined) was tested, and the growth was 47% (inactive).
For `S=c1nc(-c2ccccc2)oc(=NC2CCCCC2)n1C1CCCCC1`, the growth was 16.1% (inactive).
`NC[C@@H]1O[C@H](O[C@@H]2[C@@H](CO)OC(O[C@@H]3[C@@H](O)[C@H](N)C[C@H](N)[C@H]3OC3O[C@H](CN)[C@@H](O)[C@H](O)[C@H]3N)[C@@H]2O)[C@H](N)[C@@H](O)[C@@H]1O` (some centres undefined) was tested, and the growth was 103% (inactive).
For `Cc1cc(=O)oc2cc(OC(=O)N3CCN(C)CC3)ccc12`, the growth was 99.4% (inactive).
`C=CCc1cc(C)ccc1NC(C(=O)NCC(=O)OC)c1ccccc1` (centres undefined) was tested, and the growth was 91.8% (inactive).
With `COc1ccc(OC)c(/C=C/C(=O)N/N=C/c2ccccc2)c1` the growth was 42% (inactive).
In the case of `COc1ccc(/C=N/Nc2cc(=O)[nH]c3ccc(Cl)cc23)cc1`, the growth is reported as 39.5% (inactive).
With `CCOC(=O)c1[nH]c(C)c(C(=O)OCc2ccccc2C#N)c1C` the growth was 60.8% (inactive).
In the case of `COc1cc(Nc2nc(NCCN)nc3cc[nH]c(=O)c23)cc(OC)c1`, the growth is reported as 102% (inactive).
With `COc1cc(/C=C/c2c(C(C)=O)c(C)nc3ccccc23)cc(OC)c1OC` the growth was 25.4% (inactive).
With `Cc1nc2ccccc2c(/C=C/c2ccc(Cl)cc2)c1C(=O)/C=C/c1ccc(C(F)(F)F)cc1` the growth was -31.6% (active).
`O=C(N/N=C/[C@H](O)[C@H](O)[C@H](O)CO)c1ccc(NC(=O)c2cccnc2)cc1` was tested, and the growth was 106% (inactive).
For `COc1cccc(-c2nc(-c3ccc(NC(=O)c4ccccc4)cc3)[nH]c2-c2ccnc(Br)c2)c1`, the growth was -0.905% (active).
`CCCCn1c(=O)c(-c2cc(-c3ccc(Cl)cc3)nc(-c3ccc(Cl)cc3)c2)cc2cc(Cl)ccc21` was tested, and the growth was 97.8% (inactive).
In the case of `O=S(=O)(NCCCNc1cc(-c2c(-c3cccc(O)c3)nc3sccn23)ccn1)c1cccc2ccccc12`, the growth is reported as 24.4% (inactive).
`COc1cccc2c(=O)c3c(sc12)c(N1CCNCC1)nc1ccccc13` was tested, and the growth was 37.3% (inactive).
`COc1cc(-c2nc3sccn3c2-c2ccnc(NCCCNS(=O)(=O)c3ccc(F)cc3)n2)ccc1F` was tested, and the growth was 44.8% (inactive).
With `CCCCC[C@H](O)C/C=C1/C(=O)C=C[C@@H]1C/C=C\CCCC(=O)O` the growth was 69.5% (inactive).
`CCCCCCN1C(=O)/C(=c2\sc3n(c2=O)C2C(NN=3)N(CC)C(=O)N2CC)c2ccccc21` (centres undefined) was tested, and the growth was 1.65% (active).
`COc1cccc2c(=O)c3c(sc12)c(NCCCN)nc1ccccc13` was tested, and the growth was 28.9% (inactive).
With `COc1ccc2c(c1)c(-c1nn3cc(-c4cccs4)nc3s1)cn2C` the growth was 47.6% (inactive).
For `CCOC(=O)Nc1ccc(-c2nc(-c3cccc(OC)c3)c(-c3ccnc(Br)c3)[nH]2)cc1`, the growth was 5.65% (active).
